These results are taken from PubChem BioAssay AID588342 (National Center for Advancing Translational Sciences (NCATS), 2011).

Out of some 360,000 compounds screened, about 25,000 (6.9%) were called active. A call without a number means that no potency is given here. About 9% were inconclusive and are not listed. Calls follow the shape of the dose curve; as a rule, active = well fitted inhibition curve with a large enough effect; inconclusive = small, poorly fitted or top-dose-only effect; inactive = flat fitted curve, though single readings scatter. This excerpt belongs to a sample that is enriched for actives.
Potency is read from the fitted curve at half-maximal effect.

Chain of Luciferin 4-monooxygenase (Photinus pyralis) (P08659 whole entry, looked up): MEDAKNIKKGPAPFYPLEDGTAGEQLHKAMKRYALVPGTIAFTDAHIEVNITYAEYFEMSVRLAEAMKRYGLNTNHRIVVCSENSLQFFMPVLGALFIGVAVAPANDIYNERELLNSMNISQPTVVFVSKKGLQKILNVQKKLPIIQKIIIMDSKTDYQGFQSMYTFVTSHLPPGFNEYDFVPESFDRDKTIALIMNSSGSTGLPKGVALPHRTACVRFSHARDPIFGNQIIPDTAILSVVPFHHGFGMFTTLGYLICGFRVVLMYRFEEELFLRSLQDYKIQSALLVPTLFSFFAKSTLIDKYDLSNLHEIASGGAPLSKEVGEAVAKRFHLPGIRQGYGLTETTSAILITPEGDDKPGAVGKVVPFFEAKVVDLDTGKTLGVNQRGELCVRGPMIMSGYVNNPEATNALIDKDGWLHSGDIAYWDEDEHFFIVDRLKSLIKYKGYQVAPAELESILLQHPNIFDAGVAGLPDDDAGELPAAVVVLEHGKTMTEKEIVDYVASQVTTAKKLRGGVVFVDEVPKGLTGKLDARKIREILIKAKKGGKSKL

The experiment has as its target Luciferin 4-monooxygenase (Photinus pyralis) (UniProt P08659). Briefly: qHTS profiling assay for firefly luciferase inhibitor/activator using purifed enzyme and Km concentrations of substrates (counterscreen for miR-21 project). Also: nearly all actives have a fitted effect of over 55% in size. To be noted: purified FLuc, luminescence inhibition; series mostly up to 57.5 µM. The gist of the method:
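Purified P. pyralis luciferase, 10 nM final, with Km-level 10 uM D-luciferin and 10 uM ATP in 50 mM Tris acetate pH 7.5, 10 mM Mg acetate, 0.01% Tween-20, 0.05% BSA; 6-point qHTS titration about 60 µM downward; luminescence read.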
On the technique in general: In qHTS, concentration-response curves come from the screen itself.
For `CCOC(=O)c1cnc2c(C)cc(Cl)cc2c1NCCc1ccc(OC)c(OC)c1`, the Potency result is “inactive”.

Regarding `C=CCN1C(=O)C(Cc2cccc(Cl)c2)S/C1=N/N=C/c1ccco1` (stereo not given), the Potency result was “inactive”.

On to `O=C(Cn1ncc(N2CCCC2)c(Br)c1=O)c1ccc(Cl)cc1`, for which the Potency was 19 µM (active).

Consider `CCc1nc(SCC(=O)NNC(=O)c2ccc(C)cc2)c2ccccc2n1`, for which the Potency entry was “inactive”.

For the compound `COc1ccc(-n2c(C)cc(C(=O)COC(=O)c3cc(OC)c(OC)cc3NC(=O)c3cccs3)c2C)cc1`, the Potency entry is “inactive”.

As for `CCCN1CCN(CCCNC(=O)c2ccc3nc(Cc4ccccc4)oc3c2)CC1`, the Potency entry was “inactive”.

Take `COc1cccc(C(=O)c2cc3ccc(O)cc3oc2=O)c1`: the Potency is 12 µM (active).

For the compound `Cc1cc(-c2n[nH]c(=S)n2-c2ccc(C)c(C)c2)no1`, the Potency entry was “inactive”.

As to `CCOc1cc(CN2CCN(C(=O)CC(C)C)CC2)ccc1OC`, the Potency entry is “inactive”.

For the compound `COc1ccc(CCNC(=O)c2c(C)nn(-c3ccccc3)c2Cl)cc1`, the Potency result was “inactive”.

Consider `Cc1ccsc1C(=O)OCC(=O)Nc1cccc(F)c1`, for which the Potency entry was “inactive”.

With `Cc1ccccc1-c1cc(C(=O)NCC2CC2)n(CC2CC(c3cccnc3)=NO2)n1` (stereo not given), the Potency result is “inactive”.

`COc1ccc2nc(C)cc(Nc3cccc(C(=O)O)c3)c2c1`: the Potency entry was “inactive”.

`CC1CCCC(C)N1C(=O)CN1CCN(c2nc(-c3ccc(F)cc3)cs2)CC1` (stereo not given): the Potency result was “inactive”.

`Cc1ccc(-n2c(C)cc(C(=O)CSc3nnc4ccccn34)c2C)cc1`: the Potency is 2.13 µM (active).

In the case of `O=C(N/N=C\c1cccnc1)c1cc(-c2ccccc2)nc2c(Cl)cccc12`, the Potency result is “inactive”.

Consider `CC(C)(C)c1ccc(S(=O)(=O)N2CCN(C(=O)c3ccc4c(c3)C(=O)N(Cc3ccncc3)C4=O)CC2)cc1`, for which the Potency result was “inactive”.

In the case of `COc1cccc(CNC(=O)CCCC(=O)Nc2cccc([N+](=O)[O-])c2)c1`, the Potency entry was “inactive”.

With `O=C(CNCc1ccc(Cl)cc1)Nc1cccc(C(=O)O)c1`, the Potency result is “inactive”.

Regarding `CS(=O)(=O)Nc1ccc(C(=O)N2CCCC2)cc1`, the Potency result is “inactive”.

For the compound `COc1ccccc1CCC(=O)NNC(=O)c1ccncc1`, the Potency result was “inactive”.

In the case of `CC(=O)NCCC(=O)Nc1nc(-c2ccc3c(c2)OCCO3)cs1`, the Potency is 19 µM (active).

As to `O=S(=O)(NCc1ccc(Cl)cc1Cl)c1cccs1`, the Potency entry is “inactive”.

For the compound `COc1cccc(Nc2nnc(SCC(=O)N3CC(C)OC(C)C3)s2)c1` (stereo not given), the Potency was 21.3 µM (active).

With `O=C(CCCn1c(=O)c2cccn2c2cccnc21)NCc1ccc(F)cc1`, the Potency result is “inactive”.

Take `CC(=O)c1ccc(NC(=O)C(C)N(C)CC(=O)Nc2ccccc2Cl)cc1` (stereo not given): the Potency result is “inactive”.

Regarding `O=c1[nH]n(-c2ccc([N+](=O)[O-])cc2)c(=O)c2ccccc12`, the Potency entry is “inactive”.

For the compound `Cc1c(C(=O)Nc2cccc(Cl)c2)cn2c(nc3ccccc32)c1C#N`, the Potency result was “inactive”.

Take `CS(=O)(=O)C1=NN2C(=N)/C(=C\c3ccc(OCCOc4ccccc4)cc3)C(=O)N=C2S1`: the Potency entry was “inactive”.

With `CCn1cc2nc(SCc3ccccc3Cl)n(CCc3ccccc3)c(=O)c2n1`, the Potency result is “inactive”.

With `Cc1cc(Nc2ccc(Cl)cc2)nc(N2CCOCC2)n1`, the Potency result was “inactive”.

Turning to `CC(C)C(=O)Nc1nnc(Sc2ccc(N(C)C)cc2)s1`, the Potency result was “inactive”.

Take `CC(C)c1ccc(NC(=O)Cn2ncc3ccccc32)cc1`: the Potency was 10.7 µM (active).

On to `CCn1ccnc1CN(C)C(=O)c1cc(COc2ccc(-n3cncn3)cc2)on1`, for which the Potency result is “inactive”.

`COC(=O)NNC(=O)C1CCC(C)CC1` (stereo not given): the Potency result was “inactive”.

Consider `O=C(NNC(=O)c1cccc(S(=O)(=O)Nc2ccc(Cl)cc2)c1)c1ccc(=O)[nH]c1`, for which the Potency entry was “inactive”.

With `Cn1c(CCN2CCCCCC2)nc2cc(NC(=O)Nc3ccccc3)ccc21`, the Potency was 21.3 µM (active).

As for `Cc1c(/C=N\NC(=O)c2cc3ccccc3o2)c2ccccc2n1C`, the Potency was 9.53 µM (active).

`O=c1oc(-c2ccco2)nc2sc3c(c12)CCCCC3`: the Potency was 0.675 µM (active).

As for `CN(C)c1ccc(NC(=O)CSc2nc(-c3ccco3)cc(C(F)(F)F)n2)cc1`, the Potency entry is “inactive”.

Regarding `O=C(COC(=O)CCC(=O)c1cccs1)NCc1ccco1`, the Potency entry is “inactive”.

Take `CCC(=O)Nc1cccc(C2=NOC3(C2)C[C@@H](C(N)=O)N(C(=O)c2cc([N+](=O)[O-])cc([N+](=O)[O-])c2C)C3)c1` (stereo not given in full): the Potency result is “inactive”.

With `COc1cccc(OCc2cc(/C=N/NC(=O)c3nc(Cl)c(Cl)c(N)c3Cl)ccc2OC)c1`, the Potency entry was “inactive”.

As for `COc1cc(NS(=O)(=O)c2cccs2)cc(OC)c1`, the Potency result is “inactive”.

In the case of `COc1ccc(-c2cc(=O)c3c(O)cc(O[C@@H]4O[C@H](CO[C@@H]5O[C@@H](C)[C@H](O)[C@@H](O)[C@H]5O)[C@@H](O)[C@H](O)[C@H]4O)cc3o2)cc1O`, the Potency entry is “inactive”.

Regarding `Cc1cccc(CC(=O)N2CC(=O)Nc3ccc(F)cc3C2c2ccccc2)c1` (stereo not given), the Potency result was “inactive”.

Turning to `Cc1ccc(/C(N)=N/OC(=O)COc2ccc(Cl)c(C)c2)cc1`, the Potency entry was “inactive”.

`CNS(=O)(=O)c1cccc(C(=O)NCC2CCCCC2)c1`: the Potency entry is “inactive”.

`CC(=O)Nc1ccc(NC(=O)CCCNC(=O)c2ccc(Cl)cc2)cc1`: the Potency entry is “inactive”.

On to `COc1ccc(Cl)cc1NC(=O)CSc1nc(=O)[nH]c2c1CCCC2`, for which the Potency result was “inactive”.

With `Cc1ccc(S(=O)(=O)CCC(=O)OCC(=O)NCCc2ccc(S(N)(=O)=O)cc2)cc1`, the Potency result is “inactive”.

As for `O=C(Nc1ccc(F)cc1)C(=O)c1cn(CC(=O)N2CCOCC2)c2ccccc12`, the Potency was 2.69 µM (active).

Consider `CCc1noc(C)c1C(=O)N1CCN(S(=O)(=O)c2cccc(C(F)(F)F)c2)CC1`, for which the Potency entry was “inactive”.

As for `COC(=O)c1c(NC(=O)c2cc(=O)c3c(C)cc(C)cc3o2)sc2c1CCCC2`, the Potency entry was “inactive”.

Consider `Cc1cc(OC(C)C(=O)Nc2sc3c(c2C(N)=O)CCCC3)ccc1Cl` (stereo not given), for which the Potency result was “inactive”.

For the compound `Cc1noc(C)c1-c1ccc2ncnc(NC(C)c3ccco3)c2c1` (stereo not given), the Potency result was “inactive”.

For the compound `CCn1c(SCC(=O)NCC2CCCO2)nc2ccccc21` (stereo not given), the Potency entry is “inactive”.

As for `CN(c1ccc(C(=O)NCCC2=CCCCC2)cc1)S(C)(=O)=O`, the Potency was 9.53 µM (active).

Turning to `CCN(CC)S(=O)(=O)c1ccc(N2CCOCC2)c(NC(=O)C2CSC3(C)CCC(=O)N23)c1` (stereo not given), the Potency result was “inactive”.

Turning to `CCOC(=O)C1=C(N)N2C(=O)C(C)SC2=C(C(=O)OCC)C1c1cc(OC)c(OC)c(OC)c1` (stereo not given), the Potency result is “inactive”.

With `O=C(/C=C\c1cn(-c2ccccc2)nc1-c1cccs1)N1CCOCC1`, the Potency was 7.57 µM (active).

Turning to `O=C(CSCc1ccccc1)N1CCc2ccccc21`, the Potency was 2.39 µM (active).

`Cc1cc(C)cc(NC(=O)Cn2nc(N3CCN(c4ccccc4)CC3)ccc2=O)c1`: the Potency result is “inactive”.

As for `Cc1cc(C(=O)OCC(=O)Nc2ccccc2Cl)c(C)o1`, the Potency entry is “inactive”.

On to `COc1cccc(CNc2nccn(-c3ccc(OC)c(OC)c3)c2=O)c1`, for which the Potency result is “inactive”.
